Laboratory results as given in PubChem BioAssay.
Where “and” joins values, the source holds several entries; their conditions need not be identical. Identical values can stand only once. Calls of active or inactive are those of the source.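 Rule for the calls, unless noted: active = inhibition at or above 50% relative to wild type and mutant plate controls; inactive = inhibition below 50%.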

What was measured:
[1] = inhibitors of TNFa-induced NFkB p65 translocation, primary screen, imaging, HUVEC, MLSMR starter and 10KST1 sets (AID 438;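 active = inhibition above 20% together with a positive visual image hit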;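 note: compound added about 3h40 before a 20 min TNFalpha stimulation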;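 for inhibition: signal is the nuclear over cytoplasmic p65 intensity ratio per well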); conditions: HUVEC TNFa-induced p65 nuclear translocation; cell count: measured here: nuclei count (cytotoxicity indicator), at 2.08 µM; inhibition: at 2 µM, stronger effect = higher value, 0% TNFa-plus-vehicle, 100% no-TNFa wells
[2] = inhibitors of mutant huntingtin aggregation, primary screen, imaging, exon1htt(103Q)mCFP cells, high-content imaging (AID 483;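 active = visual image review flags a hit and inhibition of aggregation exceeds 20%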;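 note: compound exposure lasted 3 days before fixation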;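 for nuclei count: percent of the per-plate median nuclei count of sample wells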); conditions: exon1htt(103Q)mCFP cell line, aggregate imaging, at 2 µM; inhibition of aggregation: stronger effect = higher value; nuclei count: measured here: cell count, toxicity
[3] = inhibitors of E-selectin induction by TNFa, primary screen, imaging, HUVEC, immunofluorescence, MLSMR starter and 10KST1 sets (AID 487;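 active = visually confirmed hit in the image check and inhibition above 20%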;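 for inhibition: signal is fraction of cell area covered by stained E-selectin grains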;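 for nuclei count: 100% = median nuclei count of all wells on the same plate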); conditions: HUVEC TNFalpha-induced E-selectin immunofluorescence imaging, at 2 µM; inhibition: stronger effect = higher value; nuclei count: measured here: cell number, toxicity
[4] = DUSP6 inhibitors restoring Erk phosphorylation by chemical complementation, primary imaging in DUSP6-transfected HeLa (AID 609;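 active = compounds giving at least 50% inhibition in the cell-based MKP-3 phosphatase rescue imaging test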;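 for inhibition: phospho-Erk level distribution per well compared with pooled transfected vehicle control wells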); conditions: HeLa MKP-3 transfected, phospho-Erk imaging KS statistic, at 10 µM, cells stimulated with TPA for 15 min
[5] = molecular target: Dual specificity protein phosphatase 6 (Homo sapiens) (UniProt Q16828); assay: as above; conditions: HeLa MKP-3 transfected, phospho-Erk imaging KS statistic; at 10 µM; stronger effect = higher value; cells stimulated with TPA for 15 min
[6] = molecular target: Voltage-gated potassium channel subunit beta-2 (Rattus norvegicus) (UniProt P62483); assay: KvBeta enzyme negative modulators, primary screen, biochemical, NADPH fluorescence (AID 622;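 active = fluorescence slope higher than the sample average by over 3 SD, cut at about -0.22 in these data, passing the limit was not always enough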;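 note: slope of raw intensity against log time taken from 70 to 1610 s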); conditions: recombinant KvBeta, 4-cyanobenzaldehyde reduction, at 10 µM, stronger effect = higher value
[7] = molecular target: Voltage-gated potassium channel subunit beta-2 (Rattus norvegicus) (UniProt P62483); assay: KvBeta positive modulators, primary screen, biochemical, NADPH fluorescence (AID 623;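 active = NADPH fluorescence slope more negative than the mean of all samples by about 3 SD, 99.7% confidence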;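 note: fluorescence intensity change per second fitted from 20 to 320 s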); conditions: Recombinant KvBeta, NADPH fluorescence decrease slope, 10 min; at 10 µM; stronger effect = lower value
[8] = molecular target: Alpha-2C adrenergic receptor (Homo sapiens) (UniProt P18825); assay: modulators of alpha2C/GIRK thallium flux, primary screen, cell-based, HEK293 alpha2C/GIRK1/2 (AID 624;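 active = fluorescence slope after compound addition differing from the mean of all screened samples at 99.7% confidence, in either direction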;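 note: slope of fluorescence ratio to pre-addition baseline per second over 15 to 24 s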); conditions: thallium flux BTC fluorescence, at 10 µM, actives lie on both sides
[9] = inhibitors of larval lipid processing in zebrafish, primary screen, whole organism, PED6 fluorescence, gall bladder and intestine (AID 686;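 active = a full or partial loss of lipid-probe fluorescence in the fish gall bladder, intestine or both, judged by eye; inactive = no fluorescence loss, or compound toxic to the fish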;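 note: larvae 5 to 7 days old with five fish per well; signal comes from phospholipase A2 cleavage of quenched PED6 carried via bile; overnight exposure to compound and PED6 before scoring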); conditions: Zebrafish larvae PED6 lipid processing, fluorescence scoring; screened at 20 µM (by protocol)
[10] = inhibitors of Chlamydomonas gravitaxis, primary screen, whole organism, Chlamydomonas reinhardtii, WT vs cilia-less mutant, absorbance, 96-well (AID 463189); conditions: OD600 absorbance, 2 days, at 10 µM, stronger effect = higher value;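 note: 0% = wild type cc124 cells in DMSO and 100% = ciliumless bld1 mutant cells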
[11] = inhibitors of Sendai virus-induced IRF3 signaling, primary screen, TLR/RLR signaling modifier project, cell-based, Sendai virus stimulus, luciferase, 10K MLSCN set (AID 602276;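 active = inhibition at or above 50% at 10 µM; inactive = inhibition below 50%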;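 note: firefly luciferase from ISG56 promoter only with Renilla not read in this screen; 0% = Sendai virus plus DMSO and 100% = medium plus DMSO without virus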); conditions: HEK293 RL24 IRF3 luciferase reporter, at 10 µM, stronger effect = higher value
[12] = inhibitors of poly I:C-induced TLR3 signaling, primary screen, cell-based, poly I:C stimulus, luciferase, 10K MLSCN set (AID 602277;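 active = inhibition of the reporter signal at or above 50%; inactive = inhibition below 50%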); conditions: HEK293-TLR3 RL24 IRF3 luciferase reporter, at 10 µM, stronger effect = higher value
[13] = measured here: cell density z-score
[14] = measured here: nuclear c-Myc green intensity z-score
[15] = measured here: nuclear pErk red intensity z-score, stronger effect = higher value

Alpha-2C adrenergic receptor (Homo sapiens), sequence (P18825 whole entry, looked up): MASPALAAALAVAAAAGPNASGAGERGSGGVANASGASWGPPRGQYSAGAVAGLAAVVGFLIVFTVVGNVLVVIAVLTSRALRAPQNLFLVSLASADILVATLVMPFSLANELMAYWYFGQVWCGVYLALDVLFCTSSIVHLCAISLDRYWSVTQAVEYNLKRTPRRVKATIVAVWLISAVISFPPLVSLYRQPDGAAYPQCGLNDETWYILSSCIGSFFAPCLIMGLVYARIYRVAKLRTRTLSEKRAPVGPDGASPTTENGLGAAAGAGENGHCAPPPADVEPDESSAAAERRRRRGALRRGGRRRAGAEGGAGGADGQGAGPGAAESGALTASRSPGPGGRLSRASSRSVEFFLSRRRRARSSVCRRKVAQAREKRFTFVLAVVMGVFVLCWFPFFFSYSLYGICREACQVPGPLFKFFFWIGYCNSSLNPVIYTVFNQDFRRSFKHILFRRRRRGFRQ
Voltage-gated potassium channel subunit beta-2 (Rattus norvegicus), sequence (P62483 whole entry, looked up): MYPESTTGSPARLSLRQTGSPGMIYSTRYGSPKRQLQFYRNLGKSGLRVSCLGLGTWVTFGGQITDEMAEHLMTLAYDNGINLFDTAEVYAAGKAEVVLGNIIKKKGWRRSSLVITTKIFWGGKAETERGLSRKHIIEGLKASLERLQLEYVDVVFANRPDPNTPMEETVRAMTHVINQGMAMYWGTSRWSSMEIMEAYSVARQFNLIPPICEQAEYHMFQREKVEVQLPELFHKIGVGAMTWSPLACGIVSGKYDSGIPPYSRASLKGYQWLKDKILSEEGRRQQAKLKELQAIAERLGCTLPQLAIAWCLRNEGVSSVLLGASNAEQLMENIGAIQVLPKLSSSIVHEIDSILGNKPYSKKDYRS
Dual specificity protein phosphatase 6 (Homo sapiens), sequence (Q16828 whole entry, looked up): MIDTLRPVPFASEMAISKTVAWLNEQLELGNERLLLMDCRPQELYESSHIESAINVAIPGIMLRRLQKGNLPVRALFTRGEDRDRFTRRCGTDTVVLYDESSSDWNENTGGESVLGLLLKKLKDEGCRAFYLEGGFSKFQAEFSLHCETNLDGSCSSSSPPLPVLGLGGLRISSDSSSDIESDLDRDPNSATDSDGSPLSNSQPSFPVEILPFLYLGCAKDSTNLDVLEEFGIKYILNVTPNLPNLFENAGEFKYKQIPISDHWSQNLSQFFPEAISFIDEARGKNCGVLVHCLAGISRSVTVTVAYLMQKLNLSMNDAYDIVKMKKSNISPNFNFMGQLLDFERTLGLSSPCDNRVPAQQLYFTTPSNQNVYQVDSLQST

Row | SMILES | cell count [1] | inhibition [1] | inhibition of aggregation [2] | nuclei count [2] | inhibition [3] | nuclei count [3] | z-score [4, 13] | z-score [4, 14] | z-score [4, 15] | inhibition [5] | fluorescence slope [6] | NADPH fluorescence slope [7] | slope [8] | outcome [9] | inhibition [10] | inhibition [11] | inhibition [12]
1 | Oc1c(I)cc(I)c2cccnc12 | 615 | -0.5% (inactive) | -10.9% (inactive) | 110% | -79.9% (inactive) | 121% | -0.0594 | -1.99 | 1.27 | -11.9% (inactive) | -0.436 (inactive) | 7.6e-06 (inactive) | 0.00528 (inactive) | inactive | 2.25% (inactive) | 12.4% (inactive) | 30.5% (inactive)
2 | COc1cc([C@@H]2c3cc4c(cc3[C@H](O)[C@H]3COC(=O)[C@H]23)OCO4)cc(OC)c1OC | 436 | 21.5% (active) | -118% (inactive) | 1.5% | -226% (inactive) | 86.2% | 0.542 | -0.666 | -0.822 | -6.41% (inactive) | -0.472 (inactive) | -0.000104 (inactive) | 0.00519 (inactive) | inactive | 0.865% (inactive) | 33.7% (inactive) | 81.6% (active)
3 | CCC(C(=O)OCCN(CC)CC)c1ccccc1 (stereo not given) | 572 | -11.1% (inactive) | -9.9% (inactive) | 104% | -56.9% (inactive) | 130% | 1.14 | 1.04 | 0.111 | 19.2% (inactive) | -0.459 (inactive) | -3.7e-05 (inactive) | 0.00422 (inactive) | inactive | 21.8% (inactive) | 8.3% (inactive) | 34.3% (inactive)
4 | CCN(CCCCOC(=O)c1ccc(OC)c(OC)c1)C(C)Cc1ccc(OC)cc1 (stereo not given) | 635 | -4.8% (inactive) | -7.1% (inactive) | 96.1% | -106% (inactive) | 138% | 0.515 | -0.208 | -0.515 | 9.37% (inactive) | -0.488 (inactive) | -7.4e-05 (inactive) | 0.00442 (inactive) | inactive | 55.2% (active) | -44.7% (inactive) | 57.4% (active)
5 | OCCNC1=NCCN1 | 552 | -6.3% (inactive) | 28.8% (active) | 104% | -4.8% (inactive) | 146% | -0.706 | -1.05 | 0.931 | -3.98% (inactive) | -0.523 (inactive) | -7.4e-05 (inactive) | 0.00539 (inactive) | inactive | -5.29% (inactive) | 17.3% (inactive) | 20.3% (inactive)
6 | CC(C)(C)n1cnc2cc(NS(=O)(=O)c3ccc(Br)cc3)ccc21 | 543 | -1.5% (inactive) | -9.9% (inactive) | 99.9% | -37% (inactive) | 108% | 0.246 | 1.31 | -0.322 | -5.26% (inactive) | -0.373 (inactive) | 2.9e-05 (inactive) | 0.00461 (inactive) | inactive | -15% (inactive) | 15.5% (inactive) | 13.8% (inactive)
7 | CC(O)Cn1cnc2c1c(=O)n(C)c(=O)n2C (stereo not given) | 541 | -7% (inactive) | 11.8% (inactive) | 99.1% | -13.1% (inactive) | 128% | 1.09 | -0.569 | -0.416 | 15.3% (inactive) | -0.45 (inactive) | -7.7e-05 (inactive) | 0.00504 (inactive) | inactive | 23.2% (inactive) | 12% (inactive) | 29.4% (inactive)
8 | Cc1[nH]c2ccc(F)cc2c(=O)c1SC(F)(F)C(F)C(F)(F)F (stereo not given) | 491 | -1.1% (inactive) | 4% (inactive) | 77.7% | -48.3% (inactive) | 123% | -0.588 | 0.342 | -0.414 | 2.46% (inactive) | -0.42 (inactive) | -3.8e-05 (inactive) | 0.0059 (inactive) | inactive | -4.7% (inactive) | 14.5% (inactive) | 20.3% (inactive)
9 | O=C(CCNNC(=O)c1ccncc1)NCc1ccccc1 | 595 | 2.2% (inactive) | -4.6% (inactive) | 104% | -81.8% (inactive) | 117% | -1.05 | -0.737 | 0.12 | 8% (inactive) | -0.485 (inactive) | -7.6e-05 (inactive) | 0.00448 (inactive) | inactive | 4.6% (inactive) and 1.15% (inactive) | -7.31% (inactive) | 21.4% (inactive)
10 | COC(=O)c1ccc(-c2sc3nc(N4CCOCC4)c4c(c3c2N)CCCC4)o1 | 683 | -7.7% (inactive) | -43% (inactive) | 103% | 18.1% (inactive) | 126% | -0.0797 | 0.0278 | 1.68 | 14.4% (inactive) | -0.000813 (inactive) | 0 (inactive) | 0.0101 (inactive) | inactive | -6.82% (inactive) | 13% (inactive) | -14.5% (inactive)
